Three compounds from ChEMBL document CHEMBL1201862, “PubChem BioAssay data set” (2004) can be followed below.

In all, about 18,000 compounds went through this assay and about 1,200 (6.7%) were called active. Roughly 16% stayed inconclusive and do not appear here. The calls are words filed in the database; no cut-off is given here. Only a selection was taken, and actives are over-represented in it overall.

A short description of this test: qHTS for Inhibitors of binding or entry into cells for Marburg Virus. (In general: Quantitative high-throughput screening tests each substance at several concentrations.)
On to `COC[C@@H]([C@H](O)[C@H](O)C(=O)NCC[C@H](C)c1nc(/C=C/C[C@@H]2O[C@]3(C[C@@H](O)[C@@H]2C)O[C@H]([C@H](C[C@H](O)[C@H](C)[C@H](O)[C@H](C)/C=C(C)/C(C)=C/C=C/C(C)=C\C#N)OC)[C@H](OP(=O)(O)O)C3(C)C)co1)N(C)C`, for which the Potency is 0.0411 µM (active).
In the case of `COC(=O)[C@H]1[C@H]2C[C@@H]3c4[nH]c5cc(OC)ccc5c4CCN3C[C@H]2C[C@@H](OC(=O)c2cc(OC)c(OC)c(OC)c2)[C@@H]1OC`, the Potency is 355 µM (active).
Next, NITROPRUSSIDE, CHEMBL2097081: “inactive; 562.3 nM”.
